Source: PubChem BioAssay (National Center for Advancing Translational Sciences (NCATS))
HT1080-NT tox: kills 2HG-producing HT-1080-NT fibrosarcoma cells; HT-1080-NT fibrosarcoma viability, CellTiter-Glo ATP luminescence, 48 h; 360,000 tested, 1.6% active; Potency, µM (doses to about 46.1 µM), without a hit: top-dose activity, negative = less viability, most hits filed as cytotoxic;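 also: NT is the 2HG producing partner of a matched IDH1 knockdown line; potency is read from the fitted curve at half-maximal effect; 0% = DMSO-treated cells and -100% = media-only wells without cells; nearly all actives have a fitted effect of over 55% in size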
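Toxicity toward the 2HG-producing NT line was scored as %Activity, normalised to DMSO and no-cell wells, from CellTiter-Glo luminescence after 48 hours' treatment.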
HT1080 IDH1KD tx: toxicity to HT-1080 IDH1 knockdown cells (counter line). HT-1080 IDH1 knockdown viability, ATP luminescence, 48 h. 360,000 tested, 2% active. Potency, µM (highest dose often 46.1 µM), for the others: at the top dose activity, negative = toxicity, most hits filed as cytotoxic;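 also: potency is read from the fitted curve at half-maximal effect; 0% = DMSO wells and -100% = cell-free medium wells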
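HT-1080-IDH1KD cells (IDH1 knocked down), 750/well in RPMI with 5% FBS, treated with compound 48 h at 37 degrees C. Viability by CellTiter-Glo luminescence, normalised to DMSO and no-cell wells; concentration-response curves classed.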
ELG1 DNA repair: inhibitors of ELG1-dependent DNA repair in HEK293T cells | HEK293T ELG1-luciferase reporter, luminescence, 16 h; DNA damage induced by 5-fluorouridine | 330,000 tested, 2.3% active | Potency, µM (top dose mostly 46.1 µM), for inactives: at the top dose activity change, negative = inhibition, most hits filed as inhibitors; also: potency is read from the fitted curve at half-maximal effect; nearly all actives have a fitted effect of over 55% in size
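In this reporter screen, reduction of luminescence relative to DMSO vehicle indicated activity. Compounds and 5-fluorouridine were added together to 2,000 cells per well, incubated for 16 hr at 37 °C, then developed with ONE-Glo.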
IL1B secr inh: inflammasome signaling inhibition, IL-1 beta readout. THP-1 LPS/ATP IL-1B secretion, AlphaLISA, 16 h; stronger effect = lower value. activity change, % at 57.5 µM. 360,000 tested, 4.7% active. AID 743279; in the data active = activity change below about -50%; inconclusive = mostly about -30% to -49%
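Secreted IL-1B measured by AlphaLISA bead assay after 16 h compound exposure of THP-1 cells; compounds (final up to 57.5 uM) added 1 h before LPS (250 ng/mL) and ATP (1.25 mM) stimulation; lower signal means less secretion.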
DT40 TDP1 CPT: growth inhibition of DT40 Tdp1-/-;hTDP1 cells with camptothecin (screen for TDP1 inhibitors); chicken DT40 Tdp1-/-;hTDP1 cells + 20 nM CPT, ATP luminescence, 48 h; Potency, µM (doses to about 46.2 µM), without a hit: top-dose activity change, negative = growth inhibition, hits mostly inhibitors; 420,000 tested, 12% active; AID 686979; also: potency is read from the fitted curve at half-maximal effect; nearly all actives have a fitted effect of over 55% in size
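Chicken DT40 Tdp1-/- cells stably complemented with human TDP1 were seeded at 400 cells/well in medium containing 20 nM camptothecin, exposed to pin-transferred compounds, and grown at 37 °C for at least 48 hr. Viability was read as ATP luminescence.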
TDP1 cell noCPT: qHTS for Inhibitors of human tyrosyl-DNA phosphodiesterase 1 (TDP1): qHTS in cells in absence of CPT | DT40 Tdp1-/- hTDP1 cells, no CPT, ATP luminescence, 48 h | Potency, µM (titrated, usually from 46.2 µM), without a hit: at the top dose activity change, negative = growth inhibition, usual class: inhibitors | 420,000 tested, 15% active; also: potency is read from the fitted curve at half-maximal effect; nearly all actives have a fitted effect of over 55% in size
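Growth kinetics read by CellTiter-Glo luminescence after ≥48 hr at 37 °C. Cells: DT40 Tdp1-/- stably carrying human TDP1, 400 per well, compound exposure in the absence of CPT (DMSO vehicle).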
* = called active by the depositor; ? = inconclusive; nt = no result given; [ ] = dose if it differs, or a comment. Sampled rows, rich in hits. Any-hit rate of the full collection: about 19%. Unless noted, calls follow the shape of the dose curve; as a rule, active = well fitted curve in the direction sought with a large enough effect; inconclusive = small, poorly fitted or top-dose-only effect, or another doubt; inactive = no such curve, though single readings can be large; an effect the other way counts as inactive or inconclusive. Unless noted, % is scaled to controls: 0 for no effect and ±100 for the full control effect.

SMILES	HT1080-NT tox	HT1080 IDH1KD tx	ELG1 DNA repair	IL1B secr inh	DT40 TDP1 CPT	TDP1 cell noCPT
COc1cccc(CNC(=O)CN2C(=O)COc3ccc(S(=O)(=O)N4CCCC4)cc32)c1	5%	0%	0%	-10	-14%	-9%
O=[N+]([O-])c1ccc(C=NN2CCNC2=S)o1	0%	-8%	nt	65	18µM*	21µM*
O=C(NCC1COc2ccccc2O1)C1CCCN(S(=O)(=O)c2cccc3cccnc23)C1 (stereo not drawn)	2%	0%	15µM*	-27	21µM*	?
CCC[C@@H]1C[C@@H](C(=O)N[C@@H]([C@H]2O[C@H](SC)[C@H](OP(=O)(O)O)[C@@H](O)[C@H]2O)[C@H](C)Cl)N(C)C1	nt	nt	nt	nt	-5%	-4%
CCCC(=O)NC(=S)Nc1ccc(S(=O)(=O)Nc2ccc(OCC)cc2)cc1	4.6µM*	23µM*	?	8	12µM*	?
O=C(CN1CCN(c2ccccc2F)CC1)N1CCc2ccccc21	-10%	-11%	?	13	-1%	?
O=C(CN1CCN(Cc2ccc(F)cc2Cl)S1(=O)=O)Nc1ccc(F)cc1	nt	nt	nt	nt	12µM*	15µM*
CC1Oc2ccccc2N(CC(=O)NCCN2CCOCC2)C1=O (stereo not drawn)	3%	5%	-2%	17	0%	22%
Cc1nnc(SC(C)C(=O)Nc2ccc(Cl)cn2)n1Cc1ccccc1 (stereo not drawn)	?	-5%[9.24 µM]	-19%	-60*	-26%	?
O=c1ccc(-c2ccc(S(=O)(=O)N3CCCCC3)o2)n[nH]1	0%	0%	5%	6	-4%	-5%
CCOc1ccc(NC(=O)CCc2c(C)nc3c4c(C)cc(C)nc4nn3c2C)cc1	nt	nt	nt	nt	8%	-12%
O=C(Nc1cc(Cl)ccc1Cl)C1CC(=O)N(c2ccccc2)C1 (stereo not drawn)	-19%	-10%	0%	-9	-4%	-7%
COc1ccc(S(=O)(=O)N2CCCC2C(=O)NCc2cccs2)cc1 (stereo not drawn)	2%	0%	-22%	19	-27%	-22%
C=CCn1c(O)c(N=Nc2ccccc2O)c2ccccc21	-14%	-23%	-29%	?	?	18µM*
Cc1ccc(Cn2c(C3CCCN3c3nc(-c4ccc(F)cc4)cs3)nc3cc(C(F)(F)F)ccc32)cc1 (stereo not drawn)	0%	-6%	nt	24	18µM*	21µM*
Cc1ccc(S(=O)(=O)N2CCN(C(=O)c3ccc4nc[nH]c4c3)CC2)cc1	-2%	-9%	6%	-20	-30%	-1%
NNc1nnc(-c2ccccc2)c(-c2ccccc2)n1	?	?	?	8	13µM*	16µM*
Cc1ccc(C(=O)N2CCc3ccccc32)cc1C	2%	-1%	nt	23	2%	?
C[N+]1(C)CCC(=C2c3ccccc3CC(=O)c3sccc32)CC1	-21%	?	?	-6	26µM*	?
Cc1cc(Cl)ccc1NC(=O)CN1C(=O)C(=O)N(C2CCCC2)C1=O	-1%	0%	6%	-9	-9%	-29%
O=C1C=C(NCc2ccc(Cl)cc2)CC(c2ccco2)C1 (stereo not drawn)	-29%	?	?	-2	23µM*	?
CC(=O)Nc1ccc(-c2ccnc3c2CC(C)(C(=O)NCc2ccc(F)c(F)c2)O3)cc1 (stereo not drawn)	?	15µM*	nt	46	5.8µM*	3.3µM*
CCOc1cccc(/C=N/NC(=S)Nc2ccccc2[N+](=O)[O-])c1O	?	16µM*	?	147	9.2µM*	8.2µM*
O=C(NCc1cccc(Br)c1)c1ccc(NC(=O)N2CCCCc3ccccc32)cc1	nt	nt	nt	nt	-25%	?
COc1ccc(CN(C(=O)CSc2nnc(-c3ccccc3F)o2)c2ccc(F)cc2)cc1	-22%	-1%	?	11	18µM*	13µM*
SMILES	HT1080-NT tox	HT1080 IDH1KD tx	ELG1 DNA repair	IL1B secr inh	DT40 TDP1 CPT	TDP1 cell noCPT
Cc1cc2nn(-c3ccc(F)cc3)nc2cc1NC(=O)c1cc(Cl)ccc1Cl	nt	nt	nt	nt	?	-25%
Cc1ccc(C(=O)/C=C/NNC(=O)c2ccccc2O)cc1	-24%	-26%	13%	90	16µM*	?
CCN(CC)CCNC(=O)c1ccc(NC(=O)c2ccc(S(=O)(=O)N3CCCC3)cc2)cc1	1%	4%	nt	-14	-3%	2%
O=C(Cn1cc(C(F)(F)F)ccc1=O)NCc1ccc(F)cc1	17%	18%	?	0	-2%	9%
O=C(NCc1cccnc1)c1cc(C2CCCCN2S(=O)(=O)c2cccs2)on1 (stereo not drawn)	-2%	3%	nt	-5	-19%	-22%
O=[N+]([O-])c1ccc(NC(c2ccccc2)c2ccc3cccnc3c2O)cc1 (stereo not drawn)	?	?	nt	73	3.3µM*	4.6µM*
Cc1ccc(C)c(OCCCCN2CCNCC2)c1C	-23%	-17%	7%	-13	15µM*	6.5µM*
C(C#CCCCCCCCCC[n+]1ccccc1)#CCCCCCCCCC[n+]1ccccc1	8.2µM*	7.3µM*	18µM*	-95*	3.3µM*	3.3µM*
O=C(CN1C(=O)S/C(=C\c2ccc(C(=O)O)cc2)C1=O)Nc1ccccc1	-3%	-7%	?	-4	-2%	-1%
CC(C)c1ccc(C(=O)CN2C(=O)NC3(CCc4ccccc43)C2=O)cc1 (stereo not drawn)	-13%	?	-9%	?	?	21µM*
CC(C)(C)OC(=O)N1CCC(c2c(C(=O)N3CCCCC3)cnn2-c2cccc(F)c2)CC1	nt	nt	nt	nt	4%	-6%
O=C(O)CCc1ccc(-c2ccccc2)n1CC(=O)Nc1ccccc1C(F)(F)F	nt	nt	nt	nt	-9%	-2%
COc1cc2c(cc1OC)CN(c1ncccc1[N+](=O)[O-])CC2	0%	-1%	?	?	1%	-24%
O=C(/C=C/c1ccc(S(=O)(=O)N2CCOCC2)cc1)NC(=S)Nc1ccc(Cl)cc1Cl	-21%	-13%	6%	-90*	?	?
O=C1NC(Cc2ccc(O)cc2)c2nc3ccc(Cl)cc3c(=O)n2-c2cc3ccccc3cc21 (stereo not drawn)	15µM*	?	nt	20	6.5µM*	5.2µM*
C[C@H](O)[C@@H]1C(=O)N2CCc3ccc(-c4ccccc4)cc3[C@@H]2C[C@@H]1N(C)C(=S)Nc1ccc(F)cc1	-23%	-21%	nt	18	?	?
Cc1ccccc1NC(=O)c1ccc(N/N=C/c2ccccc2O)c([N+](=O)[O-])c1	-5%	-5%	0%	1	8.2µM*	10µM*
O=C(C[C@H]1C(=O)N(Cc2cccnc2)C[C@@H]1Cc1ccccc1)Nc1ccc(Br)cc1	?	?	nt	?	?	15µM*
COC(=O)c1cc(-c2cc(OC)ccc2OC)nc2c1c(=O)n(C)c(=O)n2Cc1ccccc1	11%	9%	9.2µM*	13	16µM*	18µM*
